Measurements published in PubChem BioAssay (Tox21).
Records with an inconclusive call do not appear. A call without a number means that no potency is given here. Activity calls are given as the source filed them. The call rests on the fitted dose curve; in most records, active means well fitted cell-killing curve with a large enough effect in the repeat runs; inconclusive means weak or mixed curves, or effect the other way; inactive means flat fitted curve, though single readings scatter.

test: cAMP Responsive Elements (CRE) small molecule antagonists, cell-based qHTS assay: qHTS cell viability counter screen (AID 2060913); conditions: CRE-bla HEK293T viability, CellTiter-Glo luminescence, 5 h; series mostly up to 92.4 µM; further: nearly all actives have a fitted effect of over 40% in size
How it was run: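 HEK293T CRE-bla, 2,000 cells/well, 18 h preincubation; cpd in DMSO + NKH477 0.25 uM final, 3 h 37 C/5% CO2; LiveBLAzer 2 h RT, then CellTiter-Glo 30 min RT, luminescence.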
Potency means the concentration at half of the fitted maximal effect.

Q: For NC(=O)C1CO1 (stereo not given), which Potency is on record?
A: The Potency was “inactive”.

Q: Which Potency does the source give for CN1CCN(C2=Nc3cc(F)ccc3Cc3ccccc32)CC1 here?
A: The Potency was “inactive”.

Q: Which Potency does the source give for CCCCCCCC/C=C\CCCCCCCCOCCO here?
A: The Potency was 79.4 µM (active).

Q: Which Potency does the source give for Cc1cccnc1 here?
A: Its Potency is “inactive”.

Q: Which Potency does the source give for COc1ccccc1N1CCN(CC(O)COc2cccc3ccccc23)CC1 (stereo not given) here?
A: The Potency was “inactive”.

Q: For CCCCCCCC/C=C\CCCCCCCC(=O)OC(CO)CO, which Potency is on record?
A: Its Potency is “inactive”.

Q: With N[C@@H](COP(=O)(O)O)C(=O)O as the molecule, how does the viability change, negative = cytotoxic read?
A: Its viability change, negative = cytotoxic is 4.6% [at 18.9 µM] (inactive).

Q: With CC(=O)CCc1ccc(OC(C)=O)cc1 as the molecule, how does the Potency read?
A: The Potency was “inactive”.

Q: Which Potency does the source give for COC(=O)C(c1ccccc1Cl)N1CCc2sccc2C1 (stereo not given) here?
A: Its Potency is “inactive”.

Q: Which Potency does the source give for CC(C)O.CC(C)O.CCOC(=O)/C=C(\C)O.CCOC(=O)/C=C(\C)O.[Ti] here?
A: Its Potency is “inactive”.

Q: Which Potency does the source give for Cc1c(F)c(N2CCNC(C)C2)cc2c1c(=O)c(C(=O)O)cn2C1CC1 (stereo not given) here?
A: The Potency was “inactive”.

Q: With C=CCNc1nc(NCC=C)nc(N2CCN(C(c3ccc(F)cc3)c3ccc(F)cc3)CC2)n1 as the molecule, how does the Potency read?
A: The Potency was “inactive”.

Q: For CC(=O)c1ccc2ccc3ccccc3c2c1, which Potency is on record?
A: Its Potency is “inactive”.

Q: With CCCCCCCCCCCCN1CCCC1=O as the molecule, how does the Potency read?
A: Its Potency is “inactive”.

Q: With COc1ccc(/C(C)=C/C(=O)O)c(OC)c1 as the molecule, how does the Potency read?
A: Its Potency is “inactive”.

Q: Which Potency does the source give for CCCCC(CC)COC(=O)CCCCCCCC(=O)OCC(CC)CCCC (stereo not given) here?
A: The Potency was “inactive”.

Q: For Nc1ccc(N)c2ccccc12, which Potency is on record?
A: Its Potency is “inactive”.

Q: With CC(C(=O)O)c1ccc(CC2CCCC2=O)cc1 (stereo not given) as the molecule, how does the Potency read?
A: The Potency was “inactive”.

Q: Which Potency does the source give for COC(=O)C1=C(C)NC(C)=C(C(=O)OCCc2ccc(N3CCN(C(c4ccccc4)c4ccccc4)CC3)cc2)C1c1cccc([N+](=O)[O-])c1 (stereo not given) here?
A: Its Potency is “inactive”.

Q: For C[C@H](O)C(=O)Nc1c(I)c(C(=O)NC(CO)CO)c(I)c(C(=O)NC(CO)CO)c1I, which Potency is on record?
A: The Potency was “inactive”.

Q: Which Potency does the source give for NNc1nnc(NN)c2ccccc12 here?
A: The Potency was “inactive”.

Q: For N#C[C@@H]1CC(F)(F)CN1C(=O)CNC1CC2CCC(C1)N2c1ncccn1 (stereo not given in full), which Potency is on record?
A: Its Potency is “inactive”.

Q: For COc1cccc2c1C(=O)c1c(O)c3c(c(O)c1C2=O)C[C@@](O)(C(=O)CO)C[C@@H]3O[C@H]1C[C@H](N)[C@H](O[C@@H]2CCCCO2)[C@H](C)O1, which Potency is on record?
A: The Potency was “inactive”.

Q: For CCO/C([O-])=N/c1c[n+](N2CCOCC2)no1, which Potency is on record?
A: The Potency was “inactive”.

Q: Which Potency does the source give for CC(C)(O)c1ccccc1CC[C@@H](SCC1(CC(=O)O)CC1)c1cccc(/C=C/c2ccc3ccc(Cl)cc3n2)c1 here?
A: Its Potency is “inactive”.

Q: Which Potency does the source give for CCCN(CCC)C(=O)C(CCC(=O)O)NC(=O)c1ccccc1 (stereo not given) here?
A: The Potency was “inactive”.

Q: For CCC(C)NC(N)=O (stereo not given), which Potency is on record?
A: The Potency was “inactive”.

Q: For CN(C)Cc1cc(CN(C)C)c(O)c(CN(C)C)c1, which Potency is on record?
A: Its Potency is “inactive”.

Q: For CCc1ccc(Br)cc1, which Potency is on record?
A: Its Potency is “inactive”.

Q: Which Potency does the source give for CCC(C)(C)C1CCC(O)CC1 (stereo not given) here?
A: The Potency was “inactive”.

Q: For Cc1oc(=O)oc1COC(=O)[C@@H]1N2C(=O)[C@@H](NC(=O)[C@H](N)c3ccccc3)[C@H]2SC1(C)C, which Potency is on record?
A: Its Potency is “inactive”.

Q: Which Potency does the source give for CCCCCCCCCCOC(C)=O here?
A: The Potency was “inactive”.

Q: For CN1CCCN(C(c2ccccc2)c2ccc(Cl)cc2)CC1 (stereo not given), which Potency is on record?
A: Its Potency is “inactive”.

Q: With CCCCCCCCCCCC(=O)NCCCN(C)C as the molecule, how does the Potency read?
A: Its Potency is 61.1 µM (active).

Q: For Cc1c(Cl)cccc1Cl, which Potency is on record?
A: Its Potency is “inactive”.

Q: With Cc1ccc2c(c1)C(=O)c1ccccc1C2=O as the molecule, how does the Potency read?
A: The Potency was “inactive”.

Q: Which Potency does the source give for CC/C=C\CCOC(=O)c1ccccc1 here?
A: Its Potency is “inactive”.

Q: Which Potency does the source give for Nc1ccc(N)c2c1C(=O)c1ccccc1C2=O here?
A: The Potency was “inactive”.

Q: For CCN(CC)CC(=O)OCC(=O)[C@@]1(O)CC[C@H]2[C@@H]3CCC4=CC(=O)CC[C@]4(C)[C@H]3[C@@H](O)C[C@@]21C, which Potency is on record?
A: The Potency was “inactive”.

Q: For CCCCOC(=O)CC#N, which Potency is on record?
A: The Potency was “inactive”.
